An excerpt weighted towards active compounds, which were near 19% of everything screened.
KB-V1 MDR tox = qHTS assay for MDR1-selective chemotherapeutics: Primary screen using the drug-selected MDR subline cells KB-V1 | KB-V1 MDR cells viability, CellTiter-Glo, 72 h | Potency, µM (highest dose often 46.1 µM), most hits filed as cytotoxic | 400,000 tested, 3.4% active | AID 1347076, 2019; note: nearly all actives have a fitted effect of over 60% in size
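Luminescent ATP read-out (CellTiter-Glo, 10 min) measures survival of drug-selected KB-V1 MDR cells after 72 h, 37 degrees C compound exposure. Medium: phenol-red-free DMEM, 10% FBS. Values from fitted concentration-response curves.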
HT1080-NT tox = qHTS for induction of synthetic lethality in tumor cells producing 2HG: qHTS for the HT-1080-NT fibrosarcoma cell line; AID 686970, 2013; 360,000 tested, 1.6% active; Potency, µM (titrated, usually from 46.1 µM), for inactives: top-dose activity, negative = less viability, usual class: cytotoxic; HT-1080-NT fibrosarcoma viability, CellTiter-Glo ATP luminescence, 48 h;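 note: NT is the 2HG producing partner of a matched IDH1 knockdown line; 0% = DMSO-treated cells and -100% = media-only wells without cells; nearly all actives have a fitted effect of over 55% in size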
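Viability by CellTiter-Glo luminescence after 48 h compound exposure at 37C of HT-1080-NT cells (750/well, RPMI, 5% FBS). % activity scaled between DMSO wells and medium-only wells, then curve-fitted and categorized by curve class.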
HT1080 IDH1KD tx = qHTS for induction of synthetic lethality in tumor cells producing 2HG: qHTS for the HT-1080-IDH1KD cell line; HT-1080 IDH1 knockdown viability, ATP luminescence, 48 h; Potency, µM (top dose mostly 46.1 µM), for inactives: at the highest dose activity, negative = toxicity, actives largely listed as cytotoxic; 360,000 tested, 2% active; AID 686971, 2013;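 note: 0% = DMSO wells and -100% = cell-free medium wells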
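Viability of IDH1-knockdown HT-1080 fibrosarcoma cells was assessed by CellTiter-Glo after 48 h at 37 °C with titrated compound; concentration-effect curves were classified by fit quality and response size.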
DT40 TDP1 no CPT = qHTS for Inhibitors of human tyrosyl-DNA phosphodiesterase 1 (TDP1): qHTS in cells in absence of CPT | 420,000 tested, 15% active | Potency, µM (highest dose often 46.2 µM), without a hit: at the highest dose activity change, negative = growth inhibition, most hits filed as inhibitors | DT40 Tdp1-/- hTDP1 cells, no CPT, ATP luminescence, 48 h; note: nearly all actives have a fitted effect of over 55% in size
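Camptothecin absent (DMSO only). Human TDP1-complemented DT40 knockout cells, 400 cells/well, 37 °C for minimum 48 hr; ATP measured via CellTiter-Glo, 30 min dark incubation, luminescence.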
TDP1 cell CPT = qHTS for Inhibitors of human tyrosyl-DNA phosphodiesterase 1 (TDP1): qHTS in cells in presence of CPT. chicken DT40 Tdp1-/-;hTDP1 cells + 20 nM CPT, ATP luminescence, 48 h. Potency, µM (series often up to 46.2 µM), inactives show at the highest dose activity change, negative = growth inhibition, usual class: inhibitors. 420,000 tested, 12% active; note: nearly all actives have a fitted effect of over 55% in size
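Chicken DT40 Tdp1-/- cells stably complemented with human TDP1 were seeded at 400 cells/well in medium containing 20 nM camptothecin, exposed to pin-transferred compounds, and grown at 37 °C for at least 48 hr. Viability was read as ATP luminescence.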
KB-3-1 tox = qHTS assay for MDR1-selective chemotherapeutics: Primary screen using the parental adenocarcinoma cell KB-3-1; 400,000 tested, 1.4% active; Potency, µM (highest dose often 46.1 µM), actives largely listed as cytotoxic; KB-3-1 viability, CellTiter-Glo ATP luminescence, 72 h; AID 1347075, 2019; note: nearly all actives have a fitted effect of over 60% in size
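Cells are dispensed, compounds pinned in, plates held at 37 °C for 72 h, then CellTiter-Glo is added and luminescence read after 10 minutes. Cell line: parental KB-3-1 in phenol-red-free DMEM, 10% FBS.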
An asterisk follows results filed as active; i = inactive; ? = inconclusive; nt = not tested or not shown; [ ] = remark or other dose. Calls come from the whole dose curve; as a rule, active = well fitted curve in the direction sought with a large enough effect; inconclusive = small, poorly fitted or top-dose-only effect, or another doubt; inactive = no such curve, though single readings can be large; an effect the other way counts as inactive or inconclusive. Unless noted, % is set by controls: 0 for no effect and ±100 for the full control effect; potency is the fitted concentration of half-maximal effect.

SMILES	KB-V1 MDR tox	HT1080-NT tox	HT1080 IDH1KD tx	DT40 TDP1 no CPT	TDP1 cell CPT	KB-3-1 tox
CCCC1=[N+](CC(=O)c2ccccc2)CCn2cccc21	?	5%	-6%	26µM*	23µM*	i
CCOC(=O)C1CCN(C(=O)C2CCN(S(=O)(=O)c3c(C)noc3/C=C/c3ccc(C)cc3)CC2)CC1	i	nt	nt	5.2µM*	?	?
O=C(C1CCC1)N1CCc2cc(S(=O)(=O)Nc3ccc4c(c3)OCCO4)ccc21	?	-9%	?	7.3µM*	12µM*	i
COc1ccc(OC)c(C(=O)C2COC(=O)C2)c1 (stereo not drawn)	?	?	-15%	?	?	i
O=C1NC(Cc2ccc(O)cc2)c2nc3ccc(F)cc3c(=O)n2-c2cc3ccccc3cc21 (stereo not drawn)	?	12µM*	16µM*	26µM*	?	13µM*
O=S(=O)(Nc1ccc(Cc2ccncc2)cc1)c1ccc(Cl)s1	i	-3%	-10%	?	-5%	i
COc1cc(/C=C/C(=O)OCC(=O)Nc2ccc3c(c2)OCCO3)ccc1O	i	-29%	?	16µM*	?	i
COc1cc(-c2cnc3c(NC(C)=O)cc(-c4ccc(N5CCN(C)CC5)cc4)cn23)cc(OC)c1OC	?	?	?	4.6µM*	4.6µM*	?
CCCN1CCN(C(=O)Cn2c(-c3cccs3)cc3ccccc32)CC1	i	nt	nt	?	?	i
O=C(Nc1ccc(S(=O)(=O)N2CCN(c3ccccc3)CC2)cc1)c1cccs1	?	-7%	-2%	?	1%	i
COc1cc(CNc2ccc(N3CCCC3)cc2)cc(Cl)c1OC	?	16µM*	?	2.6µM*	2.3µM*	12µM*
Cc1c(C(=O)NCc2cccc([N+](=O)[O-])c2)sc(=O)n1Cc1ccc(F)cc1	?	-12%	-5%	?	16µM*	i
CCOC(=O)c1c(NC(=O)CN2CCOCC2)sc2c1CC(C)(C)OC2	i	2%	7%	?	?	i
CCN1CCN(Cc2ccc(NC(=O)c3ccc(C)c(NC(=O)c4cc(-c5ccc(Br)cc5)n[nH]4)c3)cc2C(F)(F)F)CC1	?	-18%	-26%	?	?	?
CC1CCCC(NC(=O)c2cccc(S(=O)(=O)N3CCN(c4ccccc4)CC3)c2)C1C (stereo not drawn)	i	3%	-2%	13µM*	18µM*	i
CCCCn1c(N)c(N(CC(C)C)C(=O)CSc2nn(-c3ccc(F)cc3)c(=S)s2)c(=O)[nH]c1=O	i	-11%	-2%	-3%	?	i
CS(=O)(=O)N1CCc2cc(S(=O)(=O)Nc3ccc4c(c3)OCCO4)ccc21	21µM*	?	-22%	8.2µM*	12µM*	?
O=C(Nc1ccccc1)Nc1ccccc1-n1ccnc1	i	-3%	-8%	5%	2%	i
Cc1cc(C(=O)CSc2nc3ccccc3[nH]2)c(C)n1CC1CCCO1 (stereo not drawn)	2.3µM*	1%	?	5.2µM*	7.3µM*	3.7µM*
C[C@H]1CN([C@@H](C)CO)C(=O)CCCn2nncc2CO[C@H]1CN(C)C(=O)C1CC1	i	7%	16%	?	-10%	i
O=C(Nc1cccc2c1CCCC2)c1ccccc1Br	i	-20%	-16%	?	-11%	i
O=[N+]([O-])c1ccc(N/N=C\c2cccnc2)nc1	i	3%	7%	-15%	0%	i
COc1ccc2nc(N3C(=O)CC(C(C)c4ccccc4)C3=O)sc2c1 (stereo not drawn)	i	6%	16%	-10%	3%	i

Compound activity as filed in PubChem.
